# Experiments:
# Assay in all cases: DAPPL (digital affinity profiling via proximity ligation, sequencing); 10 mM Tris-HCl pH 7.5, 50 mM NaCl, 1 mM DTT, 4% glycerol, room temperature, 30 min; GST-TFs on glutathione beads, 16-mer random dsDNA library, 0.1% formaldehyde crosslink after washing; high values mean tight binding
# Conditions in all cases: protein: recombinant; tags: N-terminal GST; dsDNA, one strand shown
# FLI1 = biological target: T1, FLI1 (Homo sapiens, UniProt Q01543 1-452)
# T1 sequence: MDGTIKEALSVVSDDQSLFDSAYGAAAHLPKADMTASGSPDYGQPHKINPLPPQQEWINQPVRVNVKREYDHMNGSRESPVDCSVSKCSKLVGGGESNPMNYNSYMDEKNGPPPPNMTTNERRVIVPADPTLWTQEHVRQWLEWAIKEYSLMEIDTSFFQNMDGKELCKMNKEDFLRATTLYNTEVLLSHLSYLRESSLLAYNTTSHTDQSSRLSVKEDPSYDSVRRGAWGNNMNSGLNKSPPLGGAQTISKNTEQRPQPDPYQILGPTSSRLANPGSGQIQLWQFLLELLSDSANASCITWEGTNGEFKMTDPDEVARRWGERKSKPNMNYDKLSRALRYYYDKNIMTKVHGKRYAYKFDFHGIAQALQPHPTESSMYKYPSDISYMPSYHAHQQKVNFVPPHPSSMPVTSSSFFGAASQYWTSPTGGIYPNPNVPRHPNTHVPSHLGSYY
# Outline: (§1)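 The binding signal reported is, for every hexamer, its read frequency for a factor over its read frequency for the tag-only sample. Reads came from pools of yeast-expressed, GST-fused human transcription factors on glutathione beads, barcoded with DNA and mixed with that sample, which were incubated with 200 nmole of a random double-stranded 16-mer DNA library in Tris/NaCl/DTT/glycerol buffer at room temperature for 30 min. After washing, the pools were crosslinked with 0.1% formaldehyde, proximity-ligated with BsaI/T4 ligase for 1 h at 37 °C, PCR-amplified and sequenced on an Illumina NextSeq500.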
# ELK1 = biological target: T2, ELK1 (Homo sapiens, UniProt P19419 1-428)
# T2 sequence: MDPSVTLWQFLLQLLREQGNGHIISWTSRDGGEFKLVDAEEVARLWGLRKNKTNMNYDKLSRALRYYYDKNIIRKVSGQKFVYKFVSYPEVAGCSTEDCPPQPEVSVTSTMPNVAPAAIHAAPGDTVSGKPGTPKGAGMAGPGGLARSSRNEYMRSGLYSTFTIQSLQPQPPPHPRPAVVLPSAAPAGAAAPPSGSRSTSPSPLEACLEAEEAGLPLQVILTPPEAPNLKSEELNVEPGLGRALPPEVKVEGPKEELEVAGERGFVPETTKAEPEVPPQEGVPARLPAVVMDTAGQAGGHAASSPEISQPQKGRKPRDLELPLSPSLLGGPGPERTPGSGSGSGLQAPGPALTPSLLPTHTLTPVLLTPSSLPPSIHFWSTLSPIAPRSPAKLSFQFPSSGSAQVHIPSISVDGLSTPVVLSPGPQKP
# Outline: as §1
# GABPA = biological target: T3, GABPA (Homo sapiens, UniProt Q06546 1-454)
# T3 sequence: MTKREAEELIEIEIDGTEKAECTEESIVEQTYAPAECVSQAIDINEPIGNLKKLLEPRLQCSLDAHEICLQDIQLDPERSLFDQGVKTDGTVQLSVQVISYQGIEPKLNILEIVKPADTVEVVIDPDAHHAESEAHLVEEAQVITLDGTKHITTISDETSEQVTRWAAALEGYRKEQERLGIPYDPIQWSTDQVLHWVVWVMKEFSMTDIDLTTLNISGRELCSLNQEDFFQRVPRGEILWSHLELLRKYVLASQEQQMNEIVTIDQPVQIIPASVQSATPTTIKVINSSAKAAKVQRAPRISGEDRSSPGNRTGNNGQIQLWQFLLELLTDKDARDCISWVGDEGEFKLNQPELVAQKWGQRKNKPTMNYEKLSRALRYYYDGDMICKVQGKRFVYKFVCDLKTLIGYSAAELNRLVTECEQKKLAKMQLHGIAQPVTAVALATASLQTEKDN
# Outline: as §1
# ERG = biological target: T4, ERG (Homo sapiens, UniProt P11308 1-479)
# T4 sequence: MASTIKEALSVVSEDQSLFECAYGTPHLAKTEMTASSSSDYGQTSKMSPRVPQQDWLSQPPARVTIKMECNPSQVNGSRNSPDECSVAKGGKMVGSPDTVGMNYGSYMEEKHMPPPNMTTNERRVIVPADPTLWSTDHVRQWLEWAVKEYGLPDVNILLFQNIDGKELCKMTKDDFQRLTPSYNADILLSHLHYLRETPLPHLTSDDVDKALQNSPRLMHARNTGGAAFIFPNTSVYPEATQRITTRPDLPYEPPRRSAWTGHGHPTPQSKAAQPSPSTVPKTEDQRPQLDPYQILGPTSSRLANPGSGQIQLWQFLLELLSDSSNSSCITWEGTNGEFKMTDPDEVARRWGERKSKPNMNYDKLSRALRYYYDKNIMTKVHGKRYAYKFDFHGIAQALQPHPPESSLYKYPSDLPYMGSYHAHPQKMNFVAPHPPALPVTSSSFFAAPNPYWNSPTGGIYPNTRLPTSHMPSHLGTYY
# Outline: as §1
# ELF1 = ELF1 (Homo sapiens, UniProt P32519 1-619)
# Sequence of ELF1 (P32519 whole entry): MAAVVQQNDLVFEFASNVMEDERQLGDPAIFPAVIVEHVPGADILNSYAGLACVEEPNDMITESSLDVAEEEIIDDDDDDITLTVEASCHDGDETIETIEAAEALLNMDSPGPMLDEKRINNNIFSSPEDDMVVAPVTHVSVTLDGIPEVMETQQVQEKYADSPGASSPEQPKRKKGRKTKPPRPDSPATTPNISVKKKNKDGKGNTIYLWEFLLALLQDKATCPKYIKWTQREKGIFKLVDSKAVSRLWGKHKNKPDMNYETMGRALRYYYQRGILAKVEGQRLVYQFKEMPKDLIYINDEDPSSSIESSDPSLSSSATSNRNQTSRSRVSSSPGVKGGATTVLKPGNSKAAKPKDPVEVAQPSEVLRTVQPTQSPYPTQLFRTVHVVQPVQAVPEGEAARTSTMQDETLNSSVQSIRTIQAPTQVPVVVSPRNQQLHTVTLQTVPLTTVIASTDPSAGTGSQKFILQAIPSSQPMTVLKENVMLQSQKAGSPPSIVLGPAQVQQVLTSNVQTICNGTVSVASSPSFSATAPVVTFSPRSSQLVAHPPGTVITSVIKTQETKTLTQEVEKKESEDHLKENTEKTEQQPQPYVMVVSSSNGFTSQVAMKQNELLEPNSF
# Outline: as §1
# EHF = biological target: T5, EHF (Homo sapiens, UniProt Q9NZC4 1-300)
# T5 sequence: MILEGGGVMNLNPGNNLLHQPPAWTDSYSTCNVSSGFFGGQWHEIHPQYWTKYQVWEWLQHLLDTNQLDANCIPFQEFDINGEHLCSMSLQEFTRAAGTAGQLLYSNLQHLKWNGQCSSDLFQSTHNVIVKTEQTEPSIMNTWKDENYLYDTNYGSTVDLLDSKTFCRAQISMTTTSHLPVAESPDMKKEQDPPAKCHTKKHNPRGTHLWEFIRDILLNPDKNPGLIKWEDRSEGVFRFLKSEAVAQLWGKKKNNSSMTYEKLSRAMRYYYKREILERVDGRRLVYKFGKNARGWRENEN
# Outline: as §1
# SPI1 = SPI1 (Homo sapiens, UniProt P17947 1-270)
# Outline: as §1
# SPIB = SPIB (Homo sapiens, UniProt Q01892 1-262)
# Sequence of SPIB (Q01892 whole entry): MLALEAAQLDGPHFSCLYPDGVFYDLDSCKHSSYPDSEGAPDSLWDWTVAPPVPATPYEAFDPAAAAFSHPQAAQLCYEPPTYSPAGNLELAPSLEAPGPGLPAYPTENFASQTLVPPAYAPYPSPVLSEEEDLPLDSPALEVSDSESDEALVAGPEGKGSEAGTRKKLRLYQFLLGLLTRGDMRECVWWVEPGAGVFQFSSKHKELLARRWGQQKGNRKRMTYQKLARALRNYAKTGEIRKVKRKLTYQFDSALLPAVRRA
# Outline: as §1
# ELK3 = biological target: T6, ELK3 (Homo sapiens, UniProt P41970 1-407)
# T6 sequence: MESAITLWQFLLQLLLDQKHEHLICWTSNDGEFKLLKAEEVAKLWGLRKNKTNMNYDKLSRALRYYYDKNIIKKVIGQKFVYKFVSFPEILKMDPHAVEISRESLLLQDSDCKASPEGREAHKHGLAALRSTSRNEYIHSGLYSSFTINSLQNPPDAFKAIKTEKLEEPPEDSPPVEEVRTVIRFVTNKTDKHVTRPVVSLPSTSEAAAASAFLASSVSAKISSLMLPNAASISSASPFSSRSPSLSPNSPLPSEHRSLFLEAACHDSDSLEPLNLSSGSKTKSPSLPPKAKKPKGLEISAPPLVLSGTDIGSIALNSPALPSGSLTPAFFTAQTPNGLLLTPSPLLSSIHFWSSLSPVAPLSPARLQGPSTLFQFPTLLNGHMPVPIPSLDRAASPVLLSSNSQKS
# Outline: as §1
# FEV = biological target: T7, FEV (Homo sapiens, UniProt Q99581 1-238)
# T7 sequence: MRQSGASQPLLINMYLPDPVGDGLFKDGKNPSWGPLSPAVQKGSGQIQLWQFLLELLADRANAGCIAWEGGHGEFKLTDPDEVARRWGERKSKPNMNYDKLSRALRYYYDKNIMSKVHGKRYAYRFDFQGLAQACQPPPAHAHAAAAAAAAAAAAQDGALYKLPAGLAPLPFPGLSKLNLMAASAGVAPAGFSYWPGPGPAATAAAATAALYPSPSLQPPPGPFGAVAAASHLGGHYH
# Outline: as §1
# ETV5 = ETV5 (Homo sapiens, UniProt P41161 1-510)
# Sequence of ETV5 (P41161 whole entry): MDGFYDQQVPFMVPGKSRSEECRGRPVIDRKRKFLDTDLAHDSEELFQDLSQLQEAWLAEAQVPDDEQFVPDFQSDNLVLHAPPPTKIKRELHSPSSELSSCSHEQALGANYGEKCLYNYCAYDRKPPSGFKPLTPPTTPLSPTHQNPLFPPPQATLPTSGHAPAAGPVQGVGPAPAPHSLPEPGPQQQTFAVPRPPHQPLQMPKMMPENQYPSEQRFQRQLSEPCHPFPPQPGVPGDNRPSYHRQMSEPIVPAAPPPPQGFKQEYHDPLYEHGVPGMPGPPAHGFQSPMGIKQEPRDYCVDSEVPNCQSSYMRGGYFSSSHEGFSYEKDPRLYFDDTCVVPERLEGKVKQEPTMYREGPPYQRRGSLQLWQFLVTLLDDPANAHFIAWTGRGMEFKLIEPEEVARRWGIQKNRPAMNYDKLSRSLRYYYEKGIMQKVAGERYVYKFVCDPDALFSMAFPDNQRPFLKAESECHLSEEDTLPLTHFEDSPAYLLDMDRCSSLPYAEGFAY
# Outline: as §1
# SPIC = biological target: T8, SPIC (Homo sapiens, UniProt Q8N5J4 1-248)
# T8 sequence: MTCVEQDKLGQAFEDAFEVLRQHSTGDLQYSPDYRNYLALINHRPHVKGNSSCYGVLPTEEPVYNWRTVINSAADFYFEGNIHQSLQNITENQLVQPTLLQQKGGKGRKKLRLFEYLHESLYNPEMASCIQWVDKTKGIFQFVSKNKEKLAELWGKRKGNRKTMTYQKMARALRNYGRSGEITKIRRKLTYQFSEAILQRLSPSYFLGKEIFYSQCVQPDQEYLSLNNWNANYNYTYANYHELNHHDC
# Outline: as §1
# ELF4 = ELF4 (Homo sapiens, UniProt Q99607 1-663)
# Sequence of ELF4 (Q99607 whole entry): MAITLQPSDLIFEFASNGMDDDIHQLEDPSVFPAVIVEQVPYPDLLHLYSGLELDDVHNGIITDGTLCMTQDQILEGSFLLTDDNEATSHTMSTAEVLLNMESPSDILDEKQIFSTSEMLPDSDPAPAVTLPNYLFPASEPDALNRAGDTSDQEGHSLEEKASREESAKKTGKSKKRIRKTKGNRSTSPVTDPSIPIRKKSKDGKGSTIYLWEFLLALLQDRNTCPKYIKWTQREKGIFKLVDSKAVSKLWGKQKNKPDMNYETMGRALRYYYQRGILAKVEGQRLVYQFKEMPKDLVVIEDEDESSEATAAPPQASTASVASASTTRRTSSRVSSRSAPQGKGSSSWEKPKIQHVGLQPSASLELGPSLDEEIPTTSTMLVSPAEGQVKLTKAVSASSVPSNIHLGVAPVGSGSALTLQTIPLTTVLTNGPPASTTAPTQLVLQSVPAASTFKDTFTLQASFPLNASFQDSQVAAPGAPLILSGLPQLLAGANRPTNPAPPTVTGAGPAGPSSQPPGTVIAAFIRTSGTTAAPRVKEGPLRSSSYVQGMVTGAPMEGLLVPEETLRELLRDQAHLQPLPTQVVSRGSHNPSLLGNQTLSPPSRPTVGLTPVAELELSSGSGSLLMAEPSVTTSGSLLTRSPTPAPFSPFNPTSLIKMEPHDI
# Outline: as §1
# ELK4 = biological target: T9, ELK4 (Homo sapiens, UniProt P28324-2 1-405)
# T9 sequence: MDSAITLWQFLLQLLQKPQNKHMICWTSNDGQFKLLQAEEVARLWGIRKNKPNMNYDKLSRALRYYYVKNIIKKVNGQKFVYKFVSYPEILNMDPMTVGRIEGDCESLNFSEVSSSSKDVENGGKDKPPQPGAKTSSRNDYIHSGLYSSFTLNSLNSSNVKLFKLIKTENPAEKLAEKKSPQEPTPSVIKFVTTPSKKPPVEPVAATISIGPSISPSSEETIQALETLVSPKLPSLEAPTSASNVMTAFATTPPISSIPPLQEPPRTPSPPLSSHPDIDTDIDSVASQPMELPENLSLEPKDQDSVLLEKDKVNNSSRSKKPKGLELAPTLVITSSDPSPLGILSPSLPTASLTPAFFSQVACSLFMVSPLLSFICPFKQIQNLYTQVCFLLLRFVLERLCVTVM
# Outline: as §1
# ETV2 = biological target: T10, ETV2 (Homo sapiens, UniProt O00321 1-342)
# T10 sequence: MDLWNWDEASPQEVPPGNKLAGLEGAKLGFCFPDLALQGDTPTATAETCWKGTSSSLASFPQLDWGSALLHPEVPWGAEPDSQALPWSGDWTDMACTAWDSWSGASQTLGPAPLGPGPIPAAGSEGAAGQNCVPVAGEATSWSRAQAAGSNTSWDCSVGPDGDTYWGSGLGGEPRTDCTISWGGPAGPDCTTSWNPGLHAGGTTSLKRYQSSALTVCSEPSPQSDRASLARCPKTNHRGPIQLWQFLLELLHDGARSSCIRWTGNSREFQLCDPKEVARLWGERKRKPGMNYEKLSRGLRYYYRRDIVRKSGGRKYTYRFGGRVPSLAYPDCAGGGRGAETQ
# Outline: as §1
# ELF3 = biological target: T11, ELF3 (Homo sapiens, UniProt P78545 1-371)
# T11 sequence: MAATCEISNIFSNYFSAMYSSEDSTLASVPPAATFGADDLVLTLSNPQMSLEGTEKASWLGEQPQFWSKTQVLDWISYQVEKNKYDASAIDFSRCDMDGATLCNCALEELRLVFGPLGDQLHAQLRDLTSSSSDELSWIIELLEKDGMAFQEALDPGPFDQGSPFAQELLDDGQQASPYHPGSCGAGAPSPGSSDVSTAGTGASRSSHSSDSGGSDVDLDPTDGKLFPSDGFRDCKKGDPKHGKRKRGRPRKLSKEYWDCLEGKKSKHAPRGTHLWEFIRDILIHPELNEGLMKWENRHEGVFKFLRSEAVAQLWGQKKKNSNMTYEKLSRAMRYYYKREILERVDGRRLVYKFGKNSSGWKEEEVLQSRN
# Outline: as §1
# ETV1 = ETV1 (Homo sapiens, UniProt P50549 1-477)
# Sequence of ETV1 (P50549 whole entry): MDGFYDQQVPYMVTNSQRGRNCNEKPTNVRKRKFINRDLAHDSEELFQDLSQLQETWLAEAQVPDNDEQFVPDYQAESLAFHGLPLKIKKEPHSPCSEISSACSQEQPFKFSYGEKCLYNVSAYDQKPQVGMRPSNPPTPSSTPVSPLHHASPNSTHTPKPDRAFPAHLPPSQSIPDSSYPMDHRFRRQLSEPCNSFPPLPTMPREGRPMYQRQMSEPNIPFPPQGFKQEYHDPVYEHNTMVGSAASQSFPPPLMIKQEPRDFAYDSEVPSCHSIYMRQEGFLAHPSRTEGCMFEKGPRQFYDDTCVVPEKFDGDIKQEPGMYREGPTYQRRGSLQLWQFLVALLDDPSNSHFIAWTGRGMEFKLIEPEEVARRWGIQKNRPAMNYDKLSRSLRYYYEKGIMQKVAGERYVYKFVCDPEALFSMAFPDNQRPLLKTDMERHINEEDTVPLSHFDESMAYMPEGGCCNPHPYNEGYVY
# Outline: as §1
sequence,measurement,setting,value
GTTATG,binding signal,FLI1,"1.07 fold enrichment (6-mer frequency, TF over GST control)"
same,binding signal,ELK1,"1.17 fold enrichment (6-mer frequency, TF over GST control)"
same,binding signal,GABPA,"1.16 fold enrichment (6-mer frequency, TF over GST control)"
same,binding signal,ERG,"1.19 fold enrichment (6-mer frequency, TF over GST control)"
same,binding signal,ELF1,"1.12 fold enrichment (6-mer frequency, TF over GST control)"
same,binding signal,EHF,"1.2 fold enrichment (6-mer frequency, TF over GST control)"
same,binding signal,SPI1,"1.18 fold enrichment (6-mer frequency, TF over GST control)"
same,binding signal,SPIB,"1.12 fold enrichment (6-mer frequency, TF over GST control)"
same,binding signal,ELK3,"1.06 fold enrichment (6-mer frequency, TF over GST control)"
same,binding signal,FEV,"1.03 fold enrichment (6-mer frequency, TF over GST control)"
same,binding signal,ETV5,"1.14 fold enrichment (6-mer frequency, TF over GST control)"
same,binding signal,SPIC,"1.23 fold enrichment (6-mer frequency, TF over GST control)"
same,binding signal,ELF4,"1.1 fold enrichment (6-mer frequency, TF over GST control)"
same,binding signal,ELK4,"1.23 fold enrichment (6-mer frequency, TF over GST control)"
same,binding signal,ETV2,"1.14 fold enrichment (6-mer frequency, TF over GST control)"
same,binding signal,ELF3,"1.25 fold enrichment (6-mer frequency, TF over GST control)"
same,binding signal,ETV1,"1.14 fold enrichment (6-mer frequency, TF over GST control)"

# Reference: article PMC7862700, “An all-to-all approach to the identification of sequence-specific readers for epigenetic DNA modifications on cytosine”
